# uPA surface inh = cell surface uPA generation inhibition | Potency, µM (titrated, usually from 38.3 µM), for the others: at the highest dose activity change, negative = inhibition, hits mostly inhibitors | cell surface uPA generation assay, qHTS | actives 0.31% (n = 330,000); active = well fitted inhibition curve with a large enough effect; inconclusive = small, poorly fitted or top-dose-only effect; inactive = no such curve, though single readings can be large or run the other way; tested in mouse RAW 264.7 cells; also: % is scaled to controls: 0 for no effect and ±100 for the full control effect; nearly all actives have a fitted effect of over 55% in size
# ELG1 genotox = inducers of genotoxicity in HEK293T ELG1-luciferase cells | AID 504466 | HEK293T ELG1-luciferase reporter, luminescence, 16 h | actives 1.3% (n = 330,000) | Potency, µM (highest dose often 46 µM), for the others: at the highest dose activity change, positive = activation, most hits filed as activators; also: % of control where 0% means no effect; nearly all actives have a fitted effect of over 60% in size
#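 Reporter readout depends on ELG1 protein level, which increases with genetic stress. After 16 hr compound exposure at 37 °C, luciferase activity was quantified using ONE-Glo.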
# FLuc counter = firefly luciferase modulation, counter-screen for miR-21 project. P08659. purified FLuc, Km substrates, luminescence inhibition. Potency, µM (series often up to 57.5 µM), without a hit: at the highest dose activity change, negative = inhibition, usual class: inhibitors. actives 6.9% (n = 360,000). AID 588342;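 also: plate controls were vehicle for no effect and reference inhibitor for full effect; nearly all actives have a fitted effect of over 55% in size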
# Target sequence (P08659 whole entry, looked up): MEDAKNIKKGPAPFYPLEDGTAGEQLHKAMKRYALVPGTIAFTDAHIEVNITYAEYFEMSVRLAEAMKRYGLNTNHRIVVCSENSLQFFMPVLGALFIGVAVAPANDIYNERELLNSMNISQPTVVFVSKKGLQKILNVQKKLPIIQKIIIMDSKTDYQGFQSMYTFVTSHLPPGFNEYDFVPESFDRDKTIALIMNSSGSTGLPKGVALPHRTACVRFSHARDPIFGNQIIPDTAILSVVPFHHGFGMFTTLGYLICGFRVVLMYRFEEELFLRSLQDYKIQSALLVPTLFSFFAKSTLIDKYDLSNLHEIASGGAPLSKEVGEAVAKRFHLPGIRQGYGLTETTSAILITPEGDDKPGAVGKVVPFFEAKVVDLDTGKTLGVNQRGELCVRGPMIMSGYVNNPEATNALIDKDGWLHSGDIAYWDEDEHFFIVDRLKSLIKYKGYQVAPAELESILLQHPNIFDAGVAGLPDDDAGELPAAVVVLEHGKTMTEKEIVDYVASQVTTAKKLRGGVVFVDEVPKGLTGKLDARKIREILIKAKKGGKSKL
#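 Biochemical qHTS of compounds, final roughly 60 µM downward over six points, against 10 nM purified firefly luciferase using Km concentrations of substrates (10 uM D-luciferin, 10 uM ATP) in Tris acetate pH 7.5 buffer; luminescence output.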
# NPC1 prom act = activators of NPC1 promoter | AID 485313 | Potency, µM (titrated, usually from 9.22 µM), without a hit: at the top dose activation, usual class: activators | Huh7 NPC1 promoter luciferase reporter, 24 h | actives 2.4% (n = 320,000); also: % of control where 0% means no effect; nearly all actives have a fitted effect of over 60% in size
#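 Luminescence read-out of NPC1 promoter-driven luciferase in stably transfected Huh7 cells; compounds delivered in DMSO and left 24 h at 37C, 5% CO2, qHTS titration format.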
# SMN2 splice up = enhancers of SMN2 splice variant expression. HEK293 SMN2-luciferase splicing reporter, luminescence, 30-36 h. Potency, µM (highest dose often 46.1 µM), for inactives: top-dose activity change, positive = activation, actives largely listed as activators. actives 2.8% (n = 210,000); also: % of control where 0% means no effect; nearly all actives have a fitted effect of over 55% in size
#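 HEK293 cells carry an SMN2 minigene-luciferase reporter in which exon 7 inclusion puts luciferase in frame. Cells were seeded at 2000 cells/well, attached for 10-12 hours, then exposed to compounds for 30-36 hours at 37C before ONE-Glo luminescence.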
# Rab9 promoter act = activators of Rab9 promoter; Huh7 Rab9 promoter-luciferase reporter, luminescence, 24 h; Potency, µM (doses to about 9.22 µM), inactives show at the highest dose activation, negative = inhibition, usual class: activators; actives 2.8% (n = 320,000); AID 485297; also: % of control where 0% means no effect; nearly all actives have a fitted effect of over 60% in size
#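 Cells were plated at 1500 per well in reduced-serum medium with 10% FBS and left 2 h. Compound in DMSO was then added for 24 h at 37 °C. Reporter signal was read by luminescence after 10 min with luciferase detection reagent.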
# Numbers without * were called inactive; ? = inconclusive; / = not tested or not shown; [ ] = dose if it differs, or a comment. This is a sample that favours compounds with a hit; in the whole collection about 7.3% have one here. Unless noted, calls follow the shape of the dose curve; as a rule, active = well fitted curve in the direction sought with a large enough effect; inconclusive = small, poorly fitted or top-dose-only effect, or another doubt; inactive = no such curve, though single readings can be large; an effect the other way counts as inactive or inconclusive. Potency is read from the fitted curve at half-maximal effect.
SMILES,uPA surface inh,ELG1 genotox,FLuc counter,NPC1 prom act,SMN2 splice up,Rab9 promoter act
CCC1(c2ccccc2)NC(=O)N(CC(=O)N(C)Cc2c(F)cccc2Cl)C1=O (centres undefined),2%,0%,-10%,-1%,/,2%
COc1cccc(CN(C(=O)c2oc3ccc(Br)cc3c2C)C2CCS(=O)(=O)C2)c1 (centres undefined),/,/,-11%,/,-15%,/
Cc1ccc(NC(=O)CCCc2nnc3n(C)c(=O)c4sccc4n23)cc1C,/,/,-1%,/,/,/
Cc1cccc(-c2ccc(C=Nc3c(C)n(C)n(-c4ccccc4)c3=O)o2)c1,-1%,0%,24µM*,7%,-8%,9%
Cc1cccc(C(=O)Nc2cccc(C(=O)N/N=C/c3cccc(C)n3)c2)c1,1%,-1%,17µM*,1%,/,2%
COc1cc(NC(=O)CCc2c(C)nn(-c3ccc(N4CCOCC4)nn3)c2C)cc(OC)c1OC,2%,1%[9.26 µM],-19%,0%,/,8%
Cc1nc(-c2ccc(NC(=O)c3ccccc3)cc2)cs1,2.2µM*,-14%,-1%,-7%,/,-14%
CC(C)(C)c1ccc(C(=O)NCCCNC(=O)c2ccccn2)cc1,-1%,1%,17µM*,-5%,/,-3%
CC(/C=C1\SC(=O)N(CCCC(=O)O)C1=O)=C\c1ccccc1,-4%,-9%,5.4µM*,-32%,-76%,-30%[0.369 µM]
N#Cc1nc(/C=C/c2ccc(F)cc2)oc1N1CCCCC1,/,/,-10%,/,8%,/
Cc1ccc(CN(Cc2cccn2-c2nnc(N3CCCC3=O)s2)C(=O)Nc2cc(C)cc(C)c2)cc1,/,/,2%,/,-10%,/
CC1=NN(C(N)=S)C(=O)C1N=Nc1ccc(C)c(Br)c1 (centres undefined),12%,5.2µM*,1.7µM*,1.8µM*,/,1.3µM*
CC1CCCCN1C(=O)CSc1nnc(-c2ccccc2F)o1 (centres undefined),-1%,?,?,2.5µM*,/,2.5µM*
Cc1cc(C)n(-c2ccc([N+](=O)[O-])cc2-c2nn[nH]n2)n1,4%,2%,-10%,-1%,-15%,-4%
CC(/C=N/Nc1nnc(C)c(=O)[nH]1)=C\c1ccccc1,-6%,15%,12µM*,?,?,?
N#C/C(=C/c1ccc(N2CCOCC2)o1)C(=O)Nc1ccccc1,-4%,?,2.7µM*,2µM*,14µM*,2µM*
C[N+]1(C)C2CCC1CC(OC(=O)C(O)c1ccccc1)C2 (centres undefined),/,/,/,/,-5%,/
CCn1cc(S(=O)(=O)c2ccccc2)c(=O)c2cc(C)ccc21,/,/,-6%,/,-1%,/
CC(C)(C)Nc1oc(-c2ccccc2)nc1-c1ccccc1F,/,/,/,/,3%,/
O=C(Cc1ccccc1)Nc1ccc2c(c1)CCC2,/,13%,?,?,/,?
COc1cc(S(=O)(=O)N2CCN=C2c2ccccc2)ccc1F,/,2%,1%,-21%,11µM*,-15%
COc1ccc(-c2nc3ccccc3s2)cc1NC(=O)c1ccc(F)cc1,/,/,-1%,/,-6%,/
COc1cccc(N=Nc2c(N)[nH]n3c(=O)cc(-c4ccccc4)nc23)c1,-3%,-8%,11µM*,-1%,-86%,3%
COc1ccc2oc(=O)c(-c3csc(Nc4ccc(O)cc4)n3)cc2c1,-12%,-1%,3µM*,0%,?,14%
C/C(CCc1ccccc1)=N\NC(=O)CC(=O)NCCc1ccccc1,2%,-1%,2%,-2%,15%,0%
SMILES,uPA surface inh,ELG1 genotox,FLuc counter,NPC1 prom act,SMN2 splice up,Rab9 promoter act
COc1cn(-c2ccccc2)nc1C(=O)Nc1ccccc1,-2%,16%,13µM*,?,/,?
Cc1ccc(NC(=O)Cn2c(/C=C/c3ccccc3)nc3ccccc32)cc1C,1%,?,?,2%,18%,2%
COc1ccc(-c2noc(C3CCCN(C(=O)Nc4ccccc4F)C3)n2)cc1 (centres undefined),0%,-1%,?,15%,/,26%
Cn1c(-c2ccccc2)cnc1SCc1nc2ccccc2c(=O)[nH]1,-7%,2.1µM*,6µM*,2.8µM*,2.5µM*,1.4µM*
O=C(COc1ccc(F)cc1Cl)Nc1cccc(S(=O)(=O)N2CCCC2)c1,-6%,0%,13µM*,-1%,/,3%
Cc1ccc(N2Cc3ccccc3C2=S)cc1,-9%,-9%,4.8µM*,2.8µM*,11µM*,2.5µM*

# Screens (PubChem BioAssay)
